# Measured values published in PMC11006913.
# Columns and labels:
# Test in all cases: PBM; 200 nM protein, PBS
# Conditions in all cases: dsDNA, one strand shown
# HOXA4 [1] = target: HOXA4 (Homo sapiens, UniProt Q00056 201-287, W262R)
# HOXA4 [2] = target: HOXA4 (Homo sapiens, UniProt Q00056 201-287, R217L)
# HOXA4 [3] = target: HOXA4 (Homo sapiens, UniProt Q00056 201-287)
# HOXA4 [4] = target: HOXA4 (Homo sapiens, UniProt Q00056 201-287, W262F)
# HOXB6 [5] = target: HOXB6 (Homo sapiens, UniProt P17509 132-218, K202E)
# HOXB6 (Homo sapiens, UniProt P17509 132-218, K202E), sequence (P17509 132-218 K202E): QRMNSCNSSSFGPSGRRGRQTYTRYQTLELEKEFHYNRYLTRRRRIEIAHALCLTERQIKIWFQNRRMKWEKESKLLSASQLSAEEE
# HOXB6 [6] = target: HOXB6 (Homo sapiens, UniProt P17509 132-218)
# HOXB6 (Homo sapiens, UniProt P17509 132-218), sequence (P17509 132-218): as the sequence (P17509 132-218 K202E) above, with E71K counted along it
# ALX3 [7] = target: ALX3 (Homo sapiens, UniProt O95076 139-225, N203Q)
# ALX3 (Homo sapiens, UniProt O95076 139-225, N203Q), sequence (O95076 139-225 N203Q): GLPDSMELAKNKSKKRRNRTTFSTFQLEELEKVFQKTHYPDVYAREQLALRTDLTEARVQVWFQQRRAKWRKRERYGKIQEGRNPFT
# ALX3 [8] = target: ALX3 (Homo sapiens, UniProt O95076 139-225)
# ALX3 (Homo sapiens, UniProt O95076 139-225), sequence (O95076 139-225): as the sequence (O95076 139-225 N203Q) above, with Q65N counted along it
# PROP1 [9] = target: PROP1 (Homo sapiens, UniProt O75360 56-141)
# PROP1 (Homo sapiens, UniProt O75360 56-141), sequence (O75360 56-141): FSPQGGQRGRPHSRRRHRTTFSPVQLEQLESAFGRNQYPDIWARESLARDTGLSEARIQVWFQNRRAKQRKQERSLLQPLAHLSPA
# PROP1 [10] = target: PROP1 (Homo sapiens, UniProt O75360 56-141, R99H)
# PROP1 (Homo sapiens, UniProt O75360 56-141, R99H), sequence (O75360 56-141 R99H): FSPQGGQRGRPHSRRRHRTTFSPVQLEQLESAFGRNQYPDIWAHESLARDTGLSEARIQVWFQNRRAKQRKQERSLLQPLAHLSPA
# ALX3 [11] = target: ALX3 (Homo sapiens, UniProt O95076 139-225, L168Q)
# ALX3 (Homo sapiens, UniProt O95076 139-225, L168Q), sequence (O95076 139-225 L168Q): as the sequence (O95076 139-225 N203Q) above, with L30Q, Q65N counted along it
# ALX3 [12] = target: ALX3 (Homo sapiens, UniProt O95076 139-225, L168V)
# ALX3 (Homo sapiens, UniProt O95076 139-225, L168V), sequence (O95076 139-225 L168V): as the sequence (O95076 139-225 N203Q) above, with L30V, Q65N counted along it
# PROP1 [13] = target: PROP1 (Homo sapiens, UniProt O75360 56-141, F88S)
# PROP1 (Homo sapiens, UniProt O75360 56-141, F88S), sequence (O75360 56-141 F88S): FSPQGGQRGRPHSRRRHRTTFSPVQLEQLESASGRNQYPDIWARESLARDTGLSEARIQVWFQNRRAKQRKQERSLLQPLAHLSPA
# ALX3 [14] = target: ALX3 (Homo sapiens, UniProt O95076 139-225, N203S)
# ALX3 (Homo sapiens, UniProt O95076 139-225, N203S), sequence (O95076 139-225 N203S): as the sequence (O95076 139-225 N203Q) above, with Q65S counted along it
# HOXA2 [15] = target: HOXA2 (Homo sapiens, UniProt O43364 129-215, R185T)
# HOXA2 (Homo sapiens, UniProt O43364 129-215, R185T), sequence (O43364 129-215 R185T): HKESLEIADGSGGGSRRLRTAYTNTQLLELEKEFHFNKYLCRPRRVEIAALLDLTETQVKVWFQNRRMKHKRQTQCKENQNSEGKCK
# HOXA2 [16] = target: HOXA2 (Homo sapiens, UniProt O43364 129-215, R185K)
# HOXA2 (Homo sapiens, UniProt O43364 129-215, R185K), sequence (O43364 129-215 R185K): as the sequence (O43364 129-215 R185T) above, with T57K counted along it
# HOXA2 [17] = target: HOXA2 (Homo sapiens, UniProt O43364 129-215, Y150S)
# HOXA2 (Homo sapiens, UniProt O43364 129-215, Y150S), sequence (O43364 129-215 Y150S): as the sequence (O43364 129-215 R185T) above, with Y22S, T57R counted along it
# HOXA2 [18] = target: HOXA2 (Homo sapiens, UniProt O43364 129-215)
# HOXA2 (Homo sapiens, UniProt O43364 129-215), sequence (O43364 129-215): as the sequence (O43364 129-215 R185T) above, with T57R counted along it
# HOXA4 (Homo sapiens, UniProt Q00056 201-287, R217L), sequence (Q00056 201-287 R217L): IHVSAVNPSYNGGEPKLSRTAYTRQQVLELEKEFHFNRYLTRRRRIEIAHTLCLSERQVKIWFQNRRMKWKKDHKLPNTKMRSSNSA
# HOXA4 (Homo sapiens, UniProt Q00056 201-287, W262R), sequence (Q00056 201-287 W262R): as the sequence (Q00056 201-287 R217L) above, with L17R, W62R counted along it
# HOXA4 (Homo sapiens, UniProt Q00056 201-287), sequence (Q00056 201-287): as the sequence (Q00056 201-287 R217L) above, with L17R counted along it
# HOXA4 (Homo sapiens, UniProt Q00056 201-287, W262F), sequence (Q00056 201-287 W262F): as the sequence (Q00056 201-287 R217L) above, with L17R, W62F counted along it
sequence,measurement,setting,value
CACACCGG,binding signal,HOXA4 [1],"9.76 upbm affinity estimate (log intensity, higher = more binding, comparable within an allelic series)"
same,binding signal,HOXA4 [2],"9.68 upbm affinity estimate (log intensity, higher = more binding, comparable within an allelic series)"
same,binding signal,HOXA4 [3],"9.76 upbm affinity estimate (log intensity, higher = more binding, comparable within an allelic series)"
same,binding signal,HOXA4 [4],"9.81 upbm affinity estimate (log intensity, higher = more binding, comparable within an allelic series)"
CCGGCACG,binding signal,HOXA4 [1],"9.89 upbm affinity estimate (log intensity, higher = more binding, comparable within an allelic series)"
same,binding signal,HOXA4 [2],"9.91 upbm affinity estimate (log intensity, higher = more binding, comparable within an allelic series)"
same,binding signal,HOXA4 [3],"9.85 upbm affinity estimate (log intensity, higher = more binding, comparable within an allelic series)"
same,binding signal,HOXA4 [4],"9.93 upbm affinity estimate (log intensity, higher = more binding, comparable within an allelic series)"
CCAGCCGG,binding signal,HOXA4 [1],"9.8 upbm affinity estimate (log intensity, higher = more binding, comparable within an allelic series)"
same,binding signal,HOXA4 [2],"9.68 upbm affinity estimate (log intensity, higher = more binding, comparable within an allelic series)"
same,binding signal,HOXA4 [3],"9.56 upbm affinity estimate (log intensity, higher = more binding, comparable within an allelic series)"
same,binding signal,HOXA4 [4],"9.77 upbm affinity estimate (log intensity, higher = more binding, comparable within an allelic series)"
GCCCCCAC,binding signal,HOXA4 [1],"9.79 upbm affinity estimate (log intensity, higher = more binding, comparable within an allelic series)"
same,binding signal,HOXB6 [5],"9.03 upbm affinity estimate (log intensity, higher = more binding, comparable within an allelic series)"
same,binding signal,HOXA4 [2],"9.73 upbm affinity estimate (log intensity, higher = more binding, comparable within an allelic series)"
same,binding signal,HOXA4 [3],"9.63 upbm affinity estimate (log intensity, higher = more binding, comparable within an allelic series)"
same,binding signal,HOXA4 [4],"9.84 upbm affinity estimate (log intensity, higher = more binding, comparable within an allelic series)"
same,binding signal,HOXB6 [6],"8.92 upbm affinity estimate (log intensity, higher = more binding, comparable within an allelic series)"
GACCCCCC,binding signal,HOXA4 [1],"9.49 upbm affinity estimate (log intensity, higher = more binding, comparable within an allelic series)"
same,binding signal,HOXA4 [2],"9.56 upbm affinity estimate (log intensity, higher = more binding, comparable within an allelic series)"
same,binding signal,HOXA4 [3],"9.7 upbm affinity estimate (log intensity, higher = more binding, comparable within an allelic series)"
same,binding signal,HOXA4 [4],"9.59 upbm affinity estimate (log intensity, higher = more binding, comparable within an allelic series)"
CCTGCTCC,binding signal,HOXA4 [1],"9.98 upbm affinity estimate (log intensity, higher = more binding, comparable within an allelic series)"
same,binding signal,HOXA4 [2],"9.88 upbm affinity estimate (log intensity, higher = more binding, comparable within an allelic series)"
same,binding signal,HOXA4 [3],"9.83 upbm affinity estimate (log intensity, higher = more binding, comparable within an allelic series)"
same,binding signal,HOXA4 [4],"9.97 upbm affinity estimate (log intensity, higher = more binding, comparable within an allelic series)"
GGGGCACC,binding signal,HOXA4 [1],"9.71 upbm affinity estimate (log intensity, higher = more binding, comparable within an allelic series)"
same,binding signal,HOXB6 [5],"8.98 upbm affinity estimate (log intensity, higher = more binding, comparable within an allelic series)"
same,binding signal,HOXA4 [2],"9.76 upbm affinity estimate (log intensity, higher = more binding, comparable within an allelic series)"
same,binding signal,HOXA4 [3],"9.9 upbm affinity estimate (log intensity, higher = more binding, comparable within an allelic series)"
same,binding signal,HOXA4 [4],"9.88 upbm affinity estimate (log intensity, higher = more binding, comparable within an allelic series)"
same,binding signal,HOXB6 [6],"8.89 upbm affinity estimate (log intensity, higher = more binding, comparable within an allelic series)"
CCCAGACC,binding signal,HOXA4 [1],"9.9 upbm affinity estimate (log intensity, higher = more binding, comparable within an allelic series)"
same,binding signal,HOXA4 [2],"9.76 upbm affinity estimate (log intensity, higher = more binding, comparable within an allelic series)"
same,binding signal,ALX3 [7],"7.81 upbm affinity estimate (log intensity, higher = more binding, comparable within an allelic series)"
same,binding signal,HOXA4 [3],"9.51 upbm affinity estimate (log intensity, higher = more binding, comparable within an allelic series)"
same,binding signal,ALX3 [8],"7.71 upbm affinity estimate (log intensity, higher = more binding, comparable within an allelic series)"
same,binding signal,PROP1 [9],"6.45 upbm affinity estimate (log intensity, higher = more binding, comparable within an allelic series)"
same,binding signal,PROP1 [10],"6.71 upbm affinity estimate (log intensity, higher = more binding, comparable within an allelic series)"
same,binding signal,ALX3 [11],"7.78 upbm affinity estimate (log intensity, higher = more binding, comparable within an allelic series)"
same,binding signal,ALX3 [12],"7.7 upbm affinity estimate (log intensity, higher = more binding, comparable within an allelic series)"
same,binding signal,PROP1 [13],"6.48 upbm affinity estimate (log intensity, higher = more binding, comparable within an allelic series)"
same,binding signal,HOXA4 [4],"9.84 upbm affinity estimate (log intensity, higher = more binding, comparable within an allelic series)"
same,binding signal,ALX3 [14],"7.84 upbm affinity estimate (log intensity, higher = more binding, comparable within an allelic series)"
CCCCCGGC,binding signal,HOXA4 [1],"9.54 upbm affinity estimate (log intensity, higher = more binding, comparable within an allelic series)"
same,binding signal,HOXA4 [2],"9.54 upbm affinity estimate (log intensity, higher = more binding, comparable within an allelic series)"
same,binding signal,ALX3 [7],"7.57 upbm affinity estimate (log intensity, higher = more binding, comparable within an allelic series)"
same,binding signal,HOXA4 [3],"9.88 upbm affinity estimate (log intensity, higher = more binding, comparable within an allelic series)"
same,binding signal,ALX3 [8],"7.92 upbm affinity estimate (log intensity, higher = more binding, comparable within an allelic series)"
same,binding signal,ALX3 [11],"7.56 upbm affinity estimate (log intensity, higher = more binding, comparable within an allelic series)"
same,binding signal,ALX3 [12],"7.46 upbm affinity estimate (log intensity, higher = more binding, comparable within an allelic series)"
same,binding signal,HOXA4 [4],"9.51 upbm affinity estimate (log intensity, higher = more binding, comparable within an allelic series)"
same,binding signal,ALX3 [14],"7.52 upbm affinity estimate (log intensity, higher = more binding, comparable within an allelic series)"
ACCCGTAG,binding signal,HOXA4 [1],"9.8 upbm affinity estimate (log intensity, higher = more binding, comparable within an allelic series)"
same,binding signal,HOXA4 [2],"9.7 upbm affinity estimate (log intensity, higher = more binding, comparable within an allelic series)"
same,binding signal,HOXA4 [3],"9.84 upbm affinity estimate (log intensity, higher = more binding, comparable within an allelic series)"
same,binding signal,HOXA4 [4],"9.82 upbm affinity estimate (log intensity, higher = more binding, comparable within an allelic series)"
CACTGGCC,binding signal,HOXA4 [1],"9.86 upbm affinity estimate (log intensity, higher = more binding, comparable within an allelic series)"
same,binding signal,HOXA2 [15],"7.06 upbm affinity estimate (log intensity, higher = more binding, comparable within an allelic series)"
same,binding signal,HOXA4 [2],"9.9 upbm affinity estimate (log intensity, higher = more binding, comparable within an allelic series)"
same,binding signal,HOXA2 [16],"10.5 upbm affinity estimate (log intensity, higher = more binding, comparable within an allelic series)"
same,binding signal,HOXA4 [3],"9.86 upbm affinity estimate (log intensity, higher = more binding, comparable within an allelic series)"
same,binding signal,HOXA2 [17],"10.5 upbm affinity estimate (log intensity, higher = more binding, comparable within an allelic series)"
same,binding signal,HOXA4 [4],"9.96 upbm affinity estimate (log intensity, higher = more binding, comparable within an allelic series)"
same,binding signal,HOXA2 [18],"7.16 upbm affinity estimate (log intensity, higher = more binding, comparable within an allelic series)"
